# PubChem BioAssay (NCATS)
# Inconclusive results are not listed. Where a call stands in place of a potency, no number is given. Calls of active or inactive are those of the source. Calls come from the whole dose curve; as a rule, active = well fitted curve in the direction sought with a large enough effect; inconclusive = small, poorly fitted or top-dose-only effect, or another doubt; inactive = no such curve, though single readings can be large; an effect the other way counts as inactive or inconclusive.
# How the values were obtained:
# [1] = P-glycoprotein substrates identified in KB-8-5-11 adenocarcinoma cell line, qHTS therapeutic library screen (AID 1346987); note: nearly all actives have a fitted effect of over 65% in size
# Outline: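 P-gp-mediated resistance screen: KB-8-5-11 cells treated 72 h with compounds in dose-response. CellTiter-Glo viability.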
# [2] = test system: Zika virus NS2B-NS3 protease (linked construct); experiment: Confirmatory screen NINDS AMC qHTS for Zika virus inhibitors (AID 1347152); note: potency is the fitted concentration of half-maximal effect; nearly all actives have a fitted effect of over 70% in size
# Outline: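 Purified NS2B-NS3 protease with NS2B hydrophilic domain linked to NS3 protease domain by flexible linker, 1 nM final in 10 mM Tris-HCl pH 8.0, 0.01% Tween 20. Compounds preincubated 15 min, room temperature; Bz-Nle-KRR-AMC 10 microM (Km 18.3 µM); 15-min fluorescence change, 4-parameter Hill fit.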
# [3] = ZIKV-mCherry secondary qHTS for Zika virus inhibitors (AID 1347158); note: top concentration of the series differs between compounds
# Outline: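 After overnight seeding at 37 °C, Vero cells receive compound and then ZIKV-mCherry (MOI 1). Following 48-72 h infection, cells are fixed, counterstained with Hoechst, and imaged; percent infected cells is derived from an mCherry intensity cut-off of 450 RFU.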
# [4] = test system: Zika virus NS2B-NS3 protease (linked); experiment: 384 well plate NINDS AMC confirmatory qHTS for Zika virus inhibitors (AID 1347163); note: potency is the fitted concentration of half-maximal effect; nearly all actives have a fitted effect of over 50% in size
# Outline: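 Linked protease 5/30/60 nM final; cpds up to 1 mM final, ~15 min preinc. Substrate Ac-VKTGKR-AMC 30 microM final. RT, dark, 25 min; FI ex 355/em 460; normalized to no-enzyme/no-inhibitor ctrls.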
# [5] = test system: Zika virus NS2B-NS3 protease (linked construct); experiment: 384 well plate NINDS Rhodamine confirmatory qHTS for Zika virus inhibitors (AID 1347164);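 note: fluorescence from protease cleavage of Ac-LKRR-rhodamine 110 substrate; potency is the fitted concentration of half-maximal effect; nearly all actives have a fitted effect of over 65% in size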
# Outline: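 Linked protease at a final 5 nM, 30 nM or 60 nM was preincubated ~15 min with compounds, then given 10 microM Ac-LKRR-Rhodamine 110. Fluorescence (ex 485/em 538 nm) after 25 min in the dark at room temperature.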
# [6] = Confirmatory screen GU Rhodamine qHTS for Zika virus inhibitors qHTS (AID 1347157); note: potency is the fitted concentration of half-maximal effect; nearly all actives have a fitted effect of over 70% in size
# Outline: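 Percent inhibition came from the 15-min rise in Rhodamine110 fluorescence (1.5 microM substrate, ~15% conversion), normalized to no-inhibitor and no-enzyme wells and Hill-fitted. Unlinked protease, 25 nM, pH 8.0 Tris buffer; compounds up to 114 microM, 15-min preincubation.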
# [7] = test system: Zika virus NS2B-NS3 protease (unlinked complex); experiment: Primary screen GU Rhodamine qHTS for Zika virus inhibitors: Unlinked NS2B-NS3 protease assay (AID 1347159); note: nearly all actives have a fitted effect of over 60% in size; note: potency is the fitted concentration of half-maximal effect
# Outline: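 Compounds, tested up to 114 microM, were incubated for 15 minutes with 25 nM unlinked NS2B-NS3 protease at pH 8.0. Cleavage of 1.5 microM Rhodamine110 substrate was then followed by fluorescence for 15 minutes.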
# [8] = test system: Zika virus NS2B-NS3 protease (linked construct); experiment: Primary screen NINDS Rhodamine qHTS for Zika virus inhibitors (AID 1347160); note: nearly all actives have a fitted effect of over 55% in size
# Outline: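 Percent inhibition, normalized to uninhibited and enzyme-free controls, is fitted to a 4-parameter Hill equation. Fluorescence change comes from a 15-min cleavage of 1.5 microM bis-peptide Rhodamine110 substrate by 25 nM linked NS2B-NS3 at room temperature.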
compound,measurement,setting,value
CC1CC(=O)[C@]2(O)C(C(=O)OCCc3ccc(O)c(O)c3)=CO[C@@H](O[C@@H]3O[C@H](CO)[C@@H](O)[C@H](O)[C@H]3O)[C@H]12 (stereo partly drawn),Potency,[1],inactive
OC[C@H]1O[C@@H](OCCc2ccccc2)[C@H](O[C@@H]2OC[C@@H](O)[C@H](O)[C@H]2O)[C@@H](O)[C@@H]1O,Potency,[1],inactive
Cc1cc(C)c2nc(-c3ccccn3)cc(C(=O)Nc3ccc(S(=O)(=O)Nc4onc(C)c4C)cc3)c2c1,Potency,[2],22.1 µM (active)
same,Potency,[3],inactive
same,Potency,[4],5.01 µM (active)
same,Potency,[5],3.98 µM (active)
O=C1NC(=O)/C(=C/c2cccc(C(F)(F)F)c2)S1,Potency,[2],17.5 µM (active)
same,Potency,[4],100 µM (active)
same,Potency,[5],20 µM (active)
COc1ccc(C2C(C(=O)O)C(C(=O)O)C2c2ccc(OC)cc2O[C@@H]2O[C@H](CO)[C@@H](O)[C@H](O)[C@H]2O)c(O[C@@H]2O[C@H](CO)[C@@H](O)[C@H](O)[C@H]2O)c1 (stereo partly drawn),Potency,[6],9.26 µM (active)
CC(C)N(CCCNC(=O)Nc1ccc(C(C)(C)C)cc1)C[C@H]1O[C@@H](n2ccc3c(N)ncnc32)[C@H](O)[C@@H]1O,Potency,[1],inactive
same,Potency,[7],inactive
same,Potency,[8],inactive
CN1CCN(c2nc(-c3ccc(C(=O)NC4(C(=O)NCC#N)CCCCC4)cc3)cs2)CC1,Potency,[1],inactive
same,Potency,[7],inactive
C=C1CCC2C(C)(C)CC(O)CC2(C)C1CCC(C)CCOC(=O)CCC(=O)O (stereo not drawn),Potency,[1],inactive
same,Potency,[7],2.51 µM (active)
Nc1nc(COC(=O)c2ccc([N+](=O)[O-])cc2)nc(Nc2ccccc2)n1,Potency,[1],inactive
same,Potency,[7],inactive
CC1CCC2(C(=O)O)CCC3(C)C(=CCC4C5(C)CCC(O)C(C)(C(=O)O)C5CCC43C)C2C1(C)O (stereo not drawn),Potency,[1],inactive
same,Potency,[7],inactive
C=C1C2(C)CC3C4(C)OC(C5OC56C4=CC(=O)OC6(C)C)C3(C)C13C(=O)OC(C)C3(O)C2=O (stereo not drawn),Potency,[1],inactive
same,Potency,[7],inactive
same,Potency,[8],inactive
CCOc1ccc(-c2nn3ncccc3c2-c2ccc(S(C)(=O)=O)cc2)cc1,Potency,[1],inactive
same,Potency,[7],inactive
C=CC(C)(O)CC/C=C(\C)COC1O[C@H](CO)[C@@H](O)[C@H](O)[C@H]1O (stereo partly drawn),Potency,[1],inactive
same,Potency,[7],12.6 µM (active)
